Measurements reported in publication PMC7862700, “An all-to-all approach to the identification of sequence-specific readers for epigenetic DNA modifications on cytosine”.

How the values were obtained:
Assay in all cases: DAPPL (digital affinity profiling via proximity ligation, sequencing); 10 mM Tris-HCl pH 7.5, 50 mM NaCl, 1 mM DTT, 4% glycerol, room temperature, 30 min; GST-TFs on glutathione beads, 16-mer random dsDNA library, 0.1% formaldehyde crosslink after washing; high values mean tight binding
[1] = target: T1, FLI1 (Homo sapiens, UniProt Q01543 1-452); settings: protein: recombinant; tags: N-terminal GST; dsDNA, one strand shown
T1 sequence: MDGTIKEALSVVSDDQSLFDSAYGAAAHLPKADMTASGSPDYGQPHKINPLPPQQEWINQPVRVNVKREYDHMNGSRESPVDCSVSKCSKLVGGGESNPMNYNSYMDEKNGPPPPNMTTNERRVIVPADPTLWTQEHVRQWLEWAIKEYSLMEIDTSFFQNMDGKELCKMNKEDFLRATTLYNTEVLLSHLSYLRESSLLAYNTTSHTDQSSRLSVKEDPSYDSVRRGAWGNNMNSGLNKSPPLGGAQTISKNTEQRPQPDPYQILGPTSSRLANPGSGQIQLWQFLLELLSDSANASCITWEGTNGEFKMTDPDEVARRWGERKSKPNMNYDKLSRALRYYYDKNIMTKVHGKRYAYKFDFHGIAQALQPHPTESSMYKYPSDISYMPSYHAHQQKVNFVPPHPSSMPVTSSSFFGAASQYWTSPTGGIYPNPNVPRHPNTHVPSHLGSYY
Method in brief: (§1)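 Binding signal is given per hexamer as its read frequency for a factor divided by its frequency in the tag-only sample. GST-fused human transcription factors were expressed in yeast, captured on glutathione beads, barcoded with DNA and pooled with that sample, then incubated with 200 nmole of a 16-mer random double-stranded DNA library in Tris/NaCl/DTT/glycerol buffer for 30 min at room temperature. The pools were then washed, crosslinked, proximity-ligated, amplified by PCR and sequenced on an Illumina NextSeq500.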

[2] = target: T2, ELK1 (Homo sapiens, UniProt P19419 1-428); settings: protein: recombinant; tags: N-terminal GST; dsDNA, one strand shown
T2 sequence: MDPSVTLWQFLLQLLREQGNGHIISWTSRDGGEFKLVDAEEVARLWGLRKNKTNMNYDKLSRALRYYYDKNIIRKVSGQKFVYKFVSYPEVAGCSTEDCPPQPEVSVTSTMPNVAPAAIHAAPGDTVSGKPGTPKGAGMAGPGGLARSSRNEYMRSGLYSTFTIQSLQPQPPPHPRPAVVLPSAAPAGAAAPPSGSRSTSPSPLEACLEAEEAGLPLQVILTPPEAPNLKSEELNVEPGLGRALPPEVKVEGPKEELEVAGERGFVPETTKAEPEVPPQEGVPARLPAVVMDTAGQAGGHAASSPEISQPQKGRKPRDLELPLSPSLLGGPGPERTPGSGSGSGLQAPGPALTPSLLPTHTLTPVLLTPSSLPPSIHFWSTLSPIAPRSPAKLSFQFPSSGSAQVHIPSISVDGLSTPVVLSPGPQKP
Method in brief: as §1

[3] = target: T3, GABPA (Homo sapiens, UniProt Q06546 1-454); settings: protein: recombinant; tags: N-terminal GST; dsDNA, one strand shown
T3 sequence: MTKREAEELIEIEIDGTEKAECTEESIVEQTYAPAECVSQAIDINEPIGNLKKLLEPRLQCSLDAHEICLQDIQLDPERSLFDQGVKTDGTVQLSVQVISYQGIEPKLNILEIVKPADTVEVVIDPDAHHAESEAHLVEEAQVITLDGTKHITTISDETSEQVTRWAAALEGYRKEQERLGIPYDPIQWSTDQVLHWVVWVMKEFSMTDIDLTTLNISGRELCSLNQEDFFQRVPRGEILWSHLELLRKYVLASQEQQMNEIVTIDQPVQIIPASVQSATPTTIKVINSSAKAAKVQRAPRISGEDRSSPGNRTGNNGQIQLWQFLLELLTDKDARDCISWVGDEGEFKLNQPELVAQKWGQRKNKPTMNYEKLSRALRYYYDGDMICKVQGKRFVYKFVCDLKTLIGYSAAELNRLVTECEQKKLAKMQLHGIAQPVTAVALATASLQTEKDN
Method in brief: as §1

[4] = target: T4, ERG (Homo sapiens, UniProt P11308 1-479); settings: protein: recombinant; tags: N-terminal GST; dsDNA, one strand shown
T4 sequence: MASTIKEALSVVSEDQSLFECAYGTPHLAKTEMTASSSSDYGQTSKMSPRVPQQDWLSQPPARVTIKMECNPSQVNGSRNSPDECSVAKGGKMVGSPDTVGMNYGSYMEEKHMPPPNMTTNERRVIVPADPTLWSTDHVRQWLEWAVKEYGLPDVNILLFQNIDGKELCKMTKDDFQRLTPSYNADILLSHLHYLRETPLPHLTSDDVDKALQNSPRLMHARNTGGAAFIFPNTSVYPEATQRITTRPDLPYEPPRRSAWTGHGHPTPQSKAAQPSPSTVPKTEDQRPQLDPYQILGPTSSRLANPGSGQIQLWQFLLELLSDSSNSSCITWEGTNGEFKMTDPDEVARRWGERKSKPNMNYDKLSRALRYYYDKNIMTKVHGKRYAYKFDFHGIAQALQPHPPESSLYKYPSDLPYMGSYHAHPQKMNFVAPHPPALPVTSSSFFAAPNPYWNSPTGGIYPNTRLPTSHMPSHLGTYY
Method in brief: as §1

[5] = target: ELF1 (Homo sapiens, UniProt P32519 1-619); settings: protein: recombinant; tags: N-terminal GST; dsDNA, one strand shown
Method in brief: as §1

[6] = target: T5, EHF (Homo sapiens, UniProt Q9NZC4 1-300); settings: protein: recombinant; tags: N-terminal GST; dsDNA, one strand shown
T5 sequence: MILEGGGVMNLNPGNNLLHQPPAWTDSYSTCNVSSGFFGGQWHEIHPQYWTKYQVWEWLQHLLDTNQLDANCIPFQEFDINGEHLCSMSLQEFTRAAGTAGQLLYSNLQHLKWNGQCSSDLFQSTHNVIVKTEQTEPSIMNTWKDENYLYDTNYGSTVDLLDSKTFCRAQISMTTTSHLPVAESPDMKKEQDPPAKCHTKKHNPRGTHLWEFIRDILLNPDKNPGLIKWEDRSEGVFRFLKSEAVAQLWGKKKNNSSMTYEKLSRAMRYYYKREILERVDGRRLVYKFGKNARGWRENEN
Method in brief: as §1

[7] = target: SPI1 (Homo sapiens, UniProt P17947 1-270); settings: protein: recombinant; tags: N-terminal GST; dsDNA, one strand shown
Method in brief: as §1

[8] = target: SPIB (Homo sapiens, UniProt Q01892 1-262); settings: protein: recombinant; tags: N-terminal GST; dsDNA, one strand shown
Method in brief: as §1

[9] = target: T6, ELK3 (Homo sapiens, UniProt P41970 1-407); settings: protein: recombinant; tags: N-terminal GST; dsDNA, one strand shown
T6 sequence: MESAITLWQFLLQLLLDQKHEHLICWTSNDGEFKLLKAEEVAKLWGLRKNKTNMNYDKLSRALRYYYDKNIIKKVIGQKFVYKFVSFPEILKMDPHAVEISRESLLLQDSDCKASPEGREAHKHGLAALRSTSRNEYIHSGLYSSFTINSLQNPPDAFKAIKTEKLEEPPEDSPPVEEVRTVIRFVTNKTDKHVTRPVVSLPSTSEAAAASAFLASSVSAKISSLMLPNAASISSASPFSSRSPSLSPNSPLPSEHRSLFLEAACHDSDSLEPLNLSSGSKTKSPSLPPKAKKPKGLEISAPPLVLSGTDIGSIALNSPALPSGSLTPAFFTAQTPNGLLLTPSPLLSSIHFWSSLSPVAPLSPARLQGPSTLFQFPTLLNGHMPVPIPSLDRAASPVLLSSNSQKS
Method in brief: as §1

[10] = target: T7, FEV (Homo sapiens, UniProt Q99581 1-238); settings: protein: recombinant; tags: N-terminal GST; dsDNA, one strand shown
T7 sequence: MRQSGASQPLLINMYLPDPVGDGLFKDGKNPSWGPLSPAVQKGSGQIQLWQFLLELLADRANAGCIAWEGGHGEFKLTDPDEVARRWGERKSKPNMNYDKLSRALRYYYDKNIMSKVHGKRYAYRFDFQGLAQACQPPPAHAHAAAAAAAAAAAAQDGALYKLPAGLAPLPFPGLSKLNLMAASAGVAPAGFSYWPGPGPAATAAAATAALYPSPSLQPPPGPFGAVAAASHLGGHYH
Method in brief: as §1

[11] = target: ETV5 (Homo sapiens, UniProt P41161 1-510); settings: protein: recombinant; tags: N-terminal GST; dsDNA, one strand shown
Method in brief: as §1

[12] = target: HSF1 (Homo sapiens, UniProt Q00613 1-529); settings: protein: recombinant; tags: N-terminal GST; chain copies: 3; dsDNA, one strand shown
Method in brief: as §1

[13] = target: T8, SPIC (Homo sapiens, UniProt Q8N5J4 1-248); settings: protein: recombinant; tags: N-terminal GST; dsDNA, one strand shown
T8 sequence: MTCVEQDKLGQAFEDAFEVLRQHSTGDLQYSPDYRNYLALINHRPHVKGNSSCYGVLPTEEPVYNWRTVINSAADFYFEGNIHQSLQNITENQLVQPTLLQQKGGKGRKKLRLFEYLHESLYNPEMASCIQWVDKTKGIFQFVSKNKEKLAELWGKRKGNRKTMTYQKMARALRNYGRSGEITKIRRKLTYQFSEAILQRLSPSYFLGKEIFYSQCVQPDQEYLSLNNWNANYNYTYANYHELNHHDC
Method in brief: as §1

[14] = target: ELF4 (Homo sapiens, UniProt Q99607 1-663); settings: protein: recombinant; tags: N-terminal GST; dsDNA, one strand shown
Method in brief: as §1

[15] = target: T9, ELK4 (Homo sapiens, UniProt P28324-2 1-405); settings: protein: recombinant; tags: N-terminal GST; dsDNA, one strand shown
T9 sequence: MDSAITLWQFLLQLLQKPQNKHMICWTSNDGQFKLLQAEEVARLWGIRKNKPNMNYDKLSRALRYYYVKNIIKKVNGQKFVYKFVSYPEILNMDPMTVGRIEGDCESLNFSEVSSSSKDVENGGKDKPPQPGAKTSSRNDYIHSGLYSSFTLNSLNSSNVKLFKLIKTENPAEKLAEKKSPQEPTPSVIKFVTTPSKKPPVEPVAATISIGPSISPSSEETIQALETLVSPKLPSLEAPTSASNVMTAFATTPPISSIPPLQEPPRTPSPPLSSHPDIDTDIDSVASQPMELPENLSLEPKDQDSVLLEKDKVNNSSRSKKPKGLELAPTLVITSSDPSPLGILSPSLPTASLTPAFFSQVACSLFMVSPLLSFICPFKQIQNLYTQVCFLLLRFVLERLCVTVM
Method in brief: as §1

[16] = target: T10, ETV2 (Homo sapiens, UniProt O00321 1-342); settings: protein: recombinant; tags: N-terminal GST; dsDNA, one strand shown
T10 sequence: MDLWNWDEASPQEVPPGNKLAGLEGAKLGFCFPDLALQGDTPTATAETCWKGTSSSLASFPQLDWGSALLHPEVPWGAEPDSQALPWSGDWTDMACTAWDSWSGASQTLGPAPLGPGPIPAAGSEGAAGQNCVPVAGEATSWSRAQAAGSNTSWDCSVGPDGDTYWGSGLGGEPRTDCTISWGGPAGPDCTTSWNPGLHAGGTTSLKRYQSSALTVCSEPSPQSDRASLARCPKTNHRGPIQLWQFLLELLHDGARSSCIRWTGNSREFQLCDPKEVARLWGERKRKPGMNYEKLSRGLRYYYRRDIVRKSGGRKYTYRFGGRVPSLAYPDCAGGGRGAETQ
Method in brief: as §1

[17] = target: T11, ELF3 (Homo sapiens, UniProt P78545 1-371); settings: protein: recombinant; tags: N-terminal GST; dsDNA, one strand shown
T11 sequence: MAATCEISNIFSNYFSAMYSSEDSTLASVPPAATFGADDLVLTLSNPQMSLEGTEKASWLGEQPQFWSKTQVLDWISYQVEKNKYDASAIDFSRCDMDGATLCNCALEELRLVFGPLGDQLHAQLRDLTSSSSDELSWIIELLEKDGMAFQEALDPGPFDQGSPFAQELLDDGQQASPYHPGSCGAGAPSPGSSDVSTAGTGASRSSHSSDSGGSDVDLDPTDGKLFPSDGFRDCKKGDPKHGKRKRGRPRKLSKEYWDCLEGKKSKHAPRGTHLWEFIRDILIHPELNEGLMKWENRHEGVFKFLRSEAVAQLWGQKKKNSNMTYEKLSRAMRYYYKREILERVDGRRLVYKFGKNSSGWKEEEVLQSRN
Method in brief: as §1

[18] = target: CRX (Homo sapiens, UniProt O43186 1-299); settings: protein: recombinant; tags: N-terminal GST; dsDNA, one strand shown
Method in brief: as §1

[19] = target: ETV1 (Homo sapiens, UniProt P50549 1-477); settings: protein: recombinant; tags: N-terminal GST; dsDNA, one strand shown
Method in brief: as §1

ETV5, sequence (P41161 whole entry): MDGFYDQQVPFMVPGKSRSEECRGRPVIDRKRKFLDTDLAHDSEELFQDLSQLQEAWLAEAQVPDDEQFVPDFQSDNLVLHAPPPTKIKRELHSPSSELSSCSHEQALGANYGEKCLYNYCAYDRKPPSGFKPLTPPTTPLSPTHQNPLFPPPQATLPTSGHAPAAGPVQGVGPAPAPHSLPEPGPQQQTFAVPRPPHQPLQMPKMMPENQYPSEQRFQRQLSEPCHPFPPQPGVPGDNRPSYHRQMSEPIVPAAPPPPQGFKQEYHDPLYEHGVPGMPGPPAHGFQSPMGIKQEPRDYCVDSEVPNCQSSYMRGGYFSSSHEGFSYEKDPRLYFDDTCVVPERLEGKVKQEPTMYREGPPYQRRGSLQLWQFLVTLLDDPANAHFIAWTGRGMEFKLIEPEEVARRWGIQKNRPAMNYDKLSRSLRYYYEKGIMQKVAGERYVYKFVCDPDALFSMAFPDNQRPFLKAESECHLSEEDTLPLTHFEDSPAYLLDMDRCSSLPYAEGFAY
ETV1, sequence (P50549 whole entry): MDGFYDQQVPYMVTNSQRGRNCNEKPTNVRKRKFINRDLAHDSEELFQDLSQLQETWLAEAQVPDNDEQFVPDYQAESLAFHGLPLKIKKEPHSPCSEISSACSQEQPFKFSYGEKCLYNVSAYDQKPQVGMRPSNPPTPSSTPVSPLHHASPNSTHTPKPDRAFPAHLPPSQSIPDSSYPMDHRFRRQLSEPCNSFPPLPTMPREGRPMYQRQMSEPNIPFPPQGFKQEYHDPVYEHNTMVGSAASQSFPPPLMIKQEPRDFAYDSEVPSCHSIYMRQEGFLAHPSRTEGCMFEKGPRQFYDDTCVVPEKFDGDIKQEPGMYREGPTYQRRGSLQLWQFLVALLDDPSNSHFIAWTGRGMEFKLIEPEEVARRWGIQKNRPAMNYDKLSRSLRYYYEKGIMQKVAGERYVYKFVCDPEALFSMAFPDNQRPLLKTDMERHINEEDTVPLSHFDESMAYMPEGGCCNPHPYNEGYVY
ELF1, sequence (P32519 whole entry): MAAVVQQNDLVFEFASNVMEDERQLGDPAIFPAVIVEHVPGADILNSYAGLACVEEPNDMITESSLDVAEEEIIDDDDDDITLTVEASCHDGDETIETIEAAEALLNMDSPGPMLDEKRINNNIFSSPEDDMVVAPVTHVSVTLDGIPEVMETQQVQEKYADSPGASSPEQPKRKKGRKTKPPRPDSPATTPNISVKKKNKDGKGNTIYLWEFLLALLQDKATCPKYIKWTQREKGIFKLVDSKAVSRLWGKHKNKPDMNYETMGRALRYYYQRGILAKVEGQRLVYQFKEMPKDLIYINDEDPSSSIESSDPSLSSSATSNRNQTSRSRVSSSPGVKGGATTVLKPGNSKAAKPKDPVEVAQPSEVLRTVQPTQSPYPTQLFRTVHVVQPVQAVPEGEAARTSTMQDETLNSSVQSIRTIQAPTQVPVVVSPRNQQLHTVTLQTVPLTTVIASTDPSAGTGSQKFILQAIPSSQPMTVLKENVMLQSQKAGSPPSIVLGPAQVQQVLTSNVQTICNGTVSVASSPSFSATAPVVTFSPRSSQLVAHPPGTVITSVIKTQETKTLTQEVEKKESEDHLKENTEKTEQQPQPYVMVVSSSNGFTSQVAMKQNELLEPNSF
HSF1, sequence (Q00613 whole entry): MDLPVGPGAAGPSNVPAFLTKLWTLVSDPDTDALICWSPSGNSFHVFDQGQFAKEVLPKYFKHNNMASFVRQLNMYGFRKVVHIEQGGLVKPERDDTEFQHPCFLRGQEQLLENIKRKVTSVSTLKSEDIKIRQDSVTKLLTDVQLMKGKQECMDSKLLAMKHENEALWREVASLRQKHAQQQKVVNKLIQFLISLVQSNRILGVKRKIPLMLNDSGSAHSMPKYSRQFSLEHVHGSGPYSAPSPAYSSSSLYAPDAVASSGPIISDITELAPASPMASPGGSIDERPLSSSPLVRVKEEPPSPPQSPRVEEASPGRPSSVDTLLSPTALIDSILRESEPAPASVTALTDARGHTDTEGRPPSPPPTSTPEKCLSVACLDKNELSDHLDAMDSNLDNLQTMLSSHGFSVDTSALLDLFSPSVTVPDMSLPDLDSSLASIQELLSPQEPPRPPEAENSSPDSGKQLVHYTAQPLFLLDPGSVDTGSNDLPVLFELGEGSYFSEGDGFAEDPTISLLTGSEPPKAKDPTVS
CRX, sequence (O43186 whole entry): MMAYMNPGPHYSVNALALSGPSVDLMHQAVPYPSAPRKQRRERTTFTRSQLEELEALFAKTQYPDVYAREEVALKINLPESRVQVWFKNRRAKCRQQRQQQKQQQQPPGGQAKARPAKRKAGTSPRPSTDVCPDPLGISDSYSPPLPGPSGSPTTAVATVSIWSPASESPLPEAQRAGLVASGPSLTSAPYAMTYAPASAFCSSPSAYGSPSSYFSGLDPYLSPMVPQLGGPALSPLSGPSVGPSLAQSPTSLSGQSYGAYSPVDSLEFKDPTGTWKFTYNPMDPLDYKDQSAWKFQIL
ELF4, sequence (Q99607 whole entry): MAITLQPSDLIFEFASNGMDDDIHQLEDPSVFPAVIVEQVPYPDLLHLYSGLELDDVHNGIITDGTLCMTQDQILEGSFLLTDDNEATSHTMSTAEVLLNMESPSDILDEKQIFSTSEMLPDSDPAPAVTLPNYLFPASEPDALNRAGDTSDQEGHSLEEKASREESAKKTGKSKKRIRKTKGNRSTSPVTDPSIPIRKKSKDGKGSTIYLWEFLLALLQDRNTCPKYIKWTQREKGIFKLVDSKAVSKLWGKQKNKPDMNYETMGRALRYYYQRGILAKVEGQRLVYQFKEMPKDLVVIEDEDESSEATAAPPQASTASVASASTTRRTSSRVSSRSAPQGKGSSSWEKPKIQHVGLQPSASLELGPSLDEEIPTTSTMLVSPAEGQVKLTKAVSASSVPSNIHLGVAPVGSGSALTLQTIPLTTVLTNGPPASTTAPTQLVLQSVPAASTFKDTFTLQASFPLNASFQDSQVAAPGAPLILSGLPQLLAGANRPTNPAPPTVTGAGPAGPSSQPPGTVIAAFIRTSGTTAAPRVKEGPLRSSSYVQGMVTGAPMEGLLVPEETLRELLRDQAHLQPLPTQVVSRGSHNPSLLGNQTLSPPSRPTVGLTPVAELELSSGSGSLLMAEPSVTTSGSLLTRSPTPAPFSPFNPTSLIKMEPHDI
SPIB, sequence (Q01892 whole entry): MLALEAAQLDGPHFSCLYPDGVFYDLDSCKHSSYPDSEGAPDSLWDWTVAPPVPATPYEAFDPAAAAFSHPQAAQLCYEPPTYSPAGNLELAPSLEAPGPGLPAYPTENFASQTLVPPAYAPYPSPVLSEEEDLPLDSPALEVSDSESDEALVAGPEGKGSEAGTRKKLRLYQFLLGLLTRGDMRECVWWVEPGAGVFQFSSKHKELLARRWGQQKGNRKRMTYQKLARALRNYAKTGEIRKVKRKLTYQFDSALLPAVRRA

## TTTCAC
[1]
  binding signal: 1.39 fold enrichment (6-mer frequency, TF over GST control)
[2]
  binding signal: 1.34 fold enrichment (6-mer frequency, TF over GST control)
[3]
  binding signal: 1.37 fold enrichment (6-mer frequency, TF over GST control)
[4]
  binding signal: 1.33 fold enrichment (6-mer frequency, TF over GST control)
[5]
  binding signal: 1.43 fold enrichment (6-mer frequency, TF over GST control)
[6]
  binding signal: 1.3 fold enrichment (6-mer frequency, TF over GST control)
[7]
  binding signal: 1.34 fold enrichment (6-mer frequency, TF over GST control)
[8]
  binding signal: 1.27 fold enrichment (6-mer frequency, TF over GST control)
[9]
  binding signal: 1.39 fold enrichment (6-mer frequency, TF over GST control)
[10]
  binding signal: 1.37 fold enrichment (6-mer frequency, TF over GST control)
[11]
  binding signal: 1.37 fold enrichment (6-mer frequency, TF over GST control)
[12]
  binding signal: 1.23 fold enrichment (6-mer frequency, TF over GST control)
[13]
  binding signal: 1.17 fold enrichment (6-mer frequency, TF over GST control)
[14]
  binding signal: 1.43 fold enrichment (6-mer frequency, TF over GST control)
[15]
  binding signal: 1.52 fold enrichment (6-mer frequency, TF over GST control)
[16]
  binding signal: 1.35 fold enrichment (6-mer frequency, TF over GST control)
[17]
  binding signal: 1.26 fold enrichment (6-mer frequency, TF over GST control)
[18]
  binding signal: 1.14 fold enrichment (6-mer frequency, TF over GST control)
[19]
  binding signal: 1.42 fold enrichment (6-mer frequency, TF over GST control)
